Bioassay records from PubChem.
The list is not random: actives were taken first. Their share in the collection is about 8.8%.
HPGD inh: qHTS Assay for Inhibitors of HPGD (15-Hydroxyprostaglandin Dehydrogenase) | purified HPGD, NADH fluorescence kinetic, PGE2 substrate | 4.3% of 150,000 active | 15-hydroxyprostaglandin dehydrogenase [NAD(+)] (Homo sapiens), P15428 | Potency, µM, inactives show top-dose activity change, negative = inhibition, usual class: inhibitors | AID 894, 2007; also: % is scaled to controls: 0 for no effect and ±100 for the full control effect
Target sequence (P15428 whole entry, looked up): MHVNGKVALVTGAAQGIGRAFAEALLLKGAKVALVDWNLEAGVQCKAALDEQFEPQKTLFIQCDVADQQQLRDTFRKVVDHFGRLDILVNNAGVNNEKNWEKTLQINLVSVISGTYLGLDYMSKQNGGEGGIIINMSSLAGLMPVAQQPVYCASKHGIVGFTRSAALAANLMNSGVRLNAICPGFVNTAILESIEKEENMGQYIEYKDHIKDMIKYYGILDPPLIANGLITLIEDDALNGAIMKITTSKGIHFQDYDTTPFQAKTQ
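20 nM HPGD preincubated 15 min at room temperature with compound in 50 mM Tris-HCl pH 8, 0.01% Tween 20. Started with 1 mM NAD+ and 30 uM prostaglandin E2; NADH fluorescence (360/450 nm) read 5 times over 30-s intervals, last minus first.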
HttQ103 aggreg: qHTS Multiplex Assay to Identify Dual Action Probes in a Cell Model of Huntington: Aggregate Formation (GFP); 1.1% of 220,000 active; Potency, µM (top dose mostly 46.1 µM), for the others: at the highest dose activity change, negative = inhibition, usual class: inhibitors; PC12 HttQ103-GFP aggregates, Acumen cytometry, 40 h; AID 1688, 2009; active = well fitted curve in the direction sought with a large enough effect; inconclusive = small, poorly fitted or top-dose-only effect, or another doubt; inactive = no such curve, though single readings can be large; an effect the other way counts as inactive or inconclusive; also: % is scaled to controls: 0 for no effect and ±100 for the full control effect; nearly all actives have a fitted effect of over 60% in size
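Multiplexed with ATP-based cell death, this channel scores GFP aggregates in PC12 cells expressing inducible HTTex1-Q103-GFP. Induction used 100 nM tebufenozide; compounds were tested in concentration series.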
LMNA splice mod: qHTS Assay for Modulators of Lamin A Splicing | HeLa LMNA splicing GFP/RFP minigene ratio, 48 h | Potency, µM (top dose mostly 46.1 µM), without a hit: at the highest dose ratio change, negative = inhibition, actives largely listed as inhibitors | 0.01% of 200,000 active; active = well fitted inhibition curve with a large enough effect in the signal ratio, with a control signal flat, not every such curve was filed as active; inconclusive = small, poorly fitted or top-dose-only effect, or effect the other way, or a change in a side signal; the % refers to the signal ratio; also: % is scaled to controls: 0 for no effect and ±100 for the full control effect
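Read-out is the ratio of GFP to DsRed2 object intensity, acquired by 488 nm laser-scanning cytometry on HeLa lamin A-EGFP minigene reporter cells. Compound incubation 48 hrs at 37 °C in Opti-MEM with 2% FBS; DMSO 0.5% final.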
HTT cytoprotect: qHTS Multiplex Assay to Identify Dual Action Probes in a Cell Model of Huntington: Cytoprotection (ATP). PC12 HTT-Q103 induced, cytoprotection, ATP luminescence, 40 h. Potency, µM (highest dose often 56.4 µM), for the others: cytoprotection (ATP increase), actives largely listed as activators. AID 1471, 2008. 0.14% of 230,000 active; active = well fitted curve in the direction sought with a large enough effect; inconclusive = small, poorly fitted or top-dose-only effect, or another doubt; inactive = no such curve, though single readings can be large; an effect the other way counts as inactive or inconclusive; also: % of control where 0% means no effect; nearly all actives have a fitted effect of over 45% in size
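Cells were plated at 1500 per well in phenol red-free DMEM with 5% equine and 5% calf serum. Tebufenozide (100 nM final) and compounds were added, then ATPlite reagent, and luminescence was read.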
ALDH1A1 block: qHTS Assay for Inhibitors of Aldehyde Dehydrogenase 1 (ALDH1A1). Aldehyde dehydrogenase 1A1 (Homo sapiens), P00352. Purified ALDH1A1, NADH fluorescence, propionaldehyde substrate. Potency, µM (series often up to 75.3 µM), without a hit: top-dose activity, negative = inhibition, usual class: inhibitors. 7.3% of 220,000 active;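 also: plate controls were no enzyme wells and a reference inhibitor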
Active calls of the source: *; ? = inconclusive; nt = not tested or not shown; [ ] = dose if it differs, or a comment. Unless noted, calls follow the shape of the dose curve; as a rule, active = well fitted inhibition curve with a large enough effect (not every such curve was filed as active); inconclusive = small, poorly fitted or top-dose-only effect, or another doubt; inactive = no such curve, though single readings can be large or run the other way. Potency is read from the fitted curve at half-maximal effect.

SMILES	HPGD inh	HttQ103 aggreg	LMNA splice mod	HTT cytoprotect	ALDH1A1 block
C=CCSc1nc2c(c(=O)[nH]c(=O)n2C)n1C/C=C(/C)Cl	-25%	-16%	5%	-53%	?
CCCCCCn1c(SCC(=O)OC)nc2c1c(=O)[nH]c(=O)n2C	7.9µM*	9%	-3%	-16%[10 µM]	3.5µM*
CSc1ccccc1-n1nnnc1SCc1ccccc1	-30%	?	?	-7%[0.074 µM]	7.1µM*
CN(Cc1ccccc1)C(=C(Cl)Cl)C(=C1NCCN1)[N+](=O)[O-]	nt	-19%	nt	-11%	?
S=c1[nH]ncn1NCc1ccc(Cl)cc1Cl	nt	-6%	nt	-24%	1.4µM*
COc1ccc(S(=O)(=O)Cc2ccc(C(=O)N3CCN(c4ccc(Cl)cc4)CC3)o2)cc1	-6%	?	-3%	-4%	7%
COc1cccc(-n2c(SCC(=O)NC3CCCC3)nnc2-c2ccco2)c1	?	6%	-9%	-9%[1.9 µM]	?
CC(=O)Nc1ccc(S(=O)(=O)NC2(C(F)(F)F)C(=O)Nc3c2c(=O)[nH]c(=O)n3C)cc1 (stereo not given)	-30%	7%	0%	-13%	2%
COc1ccc(NC(=O)N2CCCC3(CCN(S(C)(=O)=O)CC3)C2)cc1	3%	nt	nt	-4%	1%
CCC1CN(C(=O)N2CCC(C(=O)N(C)Cc3ccccc3)CC2)c2ccccc2O1 (stereo not given)	nt	nt	-11%[46 µM]	nt	nt
O=C(c1ccccc1Cl)N1CCC(c2nc3c(nnn3Cc3ccco3)c(=O)[nH]2)CC1	14µM*	8%	-10%	-4%	28µM*
CC1=C(CC[C@H](C)CO)O[C@@H]2C[C@@H]3[C@H]4CC[C@H]5C[C@@H](O)CC[C@]5(C)[C@@H]4CC(=O)[C@@]3(C)[C@@H]12	-3%	nt	nt	-14%[10 µM]	-10%[13.5 µM]
c1ccc(Cc2nn3c(Cn4nnc5ccccc54)nnc3s2)cc1	20µM*	-15%	-3%	-46%	25µM*
CCOC1(c2ccccc2)CC1C(=O)N/N=C/c1cccc([N+](=O)[O-])c1 (stereo not given)	nt	15%[9.22 µM]	nt	12%[10 µM]	nt
CSc1ccc(/C=C/C(=O)c2ccc(O)cc2)cc1	-28%	-9%	?	-39%[10 µM]	18µM*
Cc1cc(OC(=O)CNC(=O)OC(C)(C)C)c2c(C)cc(=O)oc2c1	18µM*	-7%	?	0%	16µM*
COCCNS(=O)(=O)c1ccc(-c2ccc(S(=O)(=O)NCCOC)cc2)cc1	11µM*	3%	?	7%[0.074 µM]	?
COc1cccc(-c2nnc3sc(-c4ccccc4)nn23)c1	-25%	-22%	1%	-20%	5%
S=c1[nH]nc(-c2ccccc2)n1Cc1ccccc1	?	19%	11%	-12%	18µM*
CCCC(=O)NCc1ccncc1	nt	nt	27%[46 µM]	nt	-3%
O=C(CSc1nnc(SCc2ccccc2)s1)N/N=C/C=C/c1ccco1	28µM*	?	-10%	13%[10 µM]	14µM*
O=C(Nc1ccc(Br)c(Cl)c1)c1ccco1	22µM*	-15%	-3%	-17%[0.074 µM]	-13%
CCOC(=O)c1ccc(NC(=S)N2CCN(CCNC3=CC(=O)CC(C)(C)C3)CC2)cc1	nt	5%	nt	-4%	?
COCCCNC(=O)C1CCN(Cc2cc3ccccc3n2Cc2cccc(Cl)c2)CC1	nt	nt	-7%[46 µM]	nt	nt
NS(=O)(=O)c1ccc(Cc2ncc(C(F)(F)F)cc2Cl)s1	-4%	-9%	-10%	-11%	0%
SMILES	HPGD inh	HttQ103 aggreg	LMNA splice mod	HTT cytoprotect	ALDH1A1 block
COc1ccccc1C1C=C(c2ccc(C)cc2)Nc2nnnn21 (stereo not given)	-15%	-7%	?	-4%[0.074 µM]	14µM*
O=C(COc1nnnc2ccccc12)N1CCCc2ccccc21	4%	4.5µM*	11%	13%[10 µM]	-3%
CC(=O)Oc1ccc(N2C(=O)C3C(C2=O)C2(C)C=CC3(C)O2)cc1 (stereo not given)	13µM*	?	?	-76%	0.63µM*
O=C(O)c1ccc(NC(=S)NC(=O)c2ccc(-c3ccccc3)cc2)cc1	nt	-12%	nt	-81%	8.9µM*
c1nc(NC2CC2)c2cc(-c3ccoc3)ccc2n1	nt	nt	7%	-44%	?
C=CCOCC1CN2C(CCC(C)C2c2ccc(Br)cc2)C(=O)O1 (stereo not given)	nt	nt	nt	4%[10 µM]	4%[13.5 µM]
